# Measured values reported in the supplement of paper PMC10037445.
# Values joined by “and” are separate entries in the source; they are usually repeats but may differ in a detail not shown here. Equal entries are not always repeated. Whole data set: some 2,900 compounds, median “NF-kB SEAP reporter activity, fold change vs agonist alone” near 0.99, cut for the highest 2% near 2.6. The full list was thinned out, with the highest values kept by preference.
# Key:
# RAW-Dual [1] = assay: NF-kB SEAP reporter activity, fold change vs agonist alone; higher = enhanced NF-kB activity; conditions: cytotoxicity flag (confluency mask): not cytotoxic
# Procedure, shortened: (§1)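 Reporter activity is given as fold change relative to agonist-alone wells. To measure it, 50 nL of library stock was pin-tooled onto RAW-Dual macrophages (50,000 cells/well, DMEM, 384-well plates), a PRR agonist followed 1 h later, and cells stayed at 37 °C, 5% CO2. Twenty hours on, supernatant was assayed for IRF (QuantiLuc luminescence) and NF-κB (QuantiBlue, 620 nm absorbance), and wells under 70% of agonist-control IncuCyte confluency in both mask sets were marked cytotoxic.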
# RAW-Dual [2] = assay: NF-kB SEAP reporter activity, fold change vs agonist alone; cytotoxicity flag (confluency mask): not cytotoxic; higher = enhanced NF-kB activity
# Procedure, shortened: as §1
# [3] = library stock concentration (final ~1000-fold dilution): 10 mM, agonist: Imiquimod (TLR7) […]
# [4] = library stock concentration (final ~1000-fold dilution): 10 mM, agonist: MPLA (TLR4) […]
# [5] = agonist: ODN 1826 (TLR9) 0.5 ug/mL
# [6] = agonist: Pam2CSK4 (TLR2/6) 0.1 ug/mL
# [7] = agonist: Pam3CSK4 (TLR2/1) 0.1 ug/mL
compound,measurement,setting,value
O.c1cnc2c(c1)ccc1cccnc12,NF-kB SEAP reporter activity,RAW-Dual [1]; [3],2.78
same,NF-kB SEAP reporter activity,RAW-Dual [1]; [4],2.1
O=C(O)c1ccc(O)c2ncccc12 (library stock concentration (final ~1000-fold dilution): 10 mM),NF-kB SEAP reporter activity,RAW-Dual [2]; agonist: LPS (TLR4) 0.1 ug/mL,1.21
same,NF-kB SEAP reporter activity,RAW-Dual [2]; [5],1.04
same,NF-kB SEAP reporter activity,RAW-Dual [2]; [6],0.998
same,NF-kB SEAP reporter activity,RAW-Dual [2]; [7],1.4
N#Cc1ncccn1,NF-kB SEAP reporter activity,"RAW-Dual [1]; library stock concentration (final ~1000-fold dilution): 2 mM, agonist: Imiquimod (TLR7) […]",1
same,NF-kB SEAP reporter activity,"RAW-Dual [1]; library stock concentration (final ~1000-fold dilution): 2 mM, agonist: MPLA (TLR4) […]",1
O=C(O)c1ccc(O)c2ncccc12,NF-kB SEAP reporter activity,RAW-Dual [1]; [3],1.05
same,NF-kB SEAP reporter activity,RAW-Dual [1]; [4],1.03
N#Cc1ncccn1 (library stock concentration (final ~1000-fold dilution): 2 mM),NF-kB SEAP reporter activity,RAW-Dual [2]; agonist: LPS (TLR4) 0.1 ug/mL,1.32
same,NF-kB SEAP reporter activity,RAW-Dual [2]; [5],1.02
same,NF-kB SEAP reporter activity,RAW-Dual [2]; [6],1.09
same,NF-kB SEAP reporter activity,RAW-Dual [2]; [7],1.05
O.c1cnc2c(c1)ccc1cccnc12 (library stock concentration (final ~1000-fold dilution): 10 mM),NF-kB SEAP reporter activity,RAW-Dual [2]; agonist: LPS (TLR4) 0.1 ug/mL,2.48
same,NF-kB SEAP reporter activity,RAW-Dual [2]; [5],1.17
same,NF-kB SEAP reporter activity,RAW-Dual [2]; [6],1.44
same,NF-kB SEAP reporter activity,RAW-Dual [2]; [7],2.06
CCn1cc(C(=O)O)c(=O)c2cc(F)c(N3CCN(C)CC3)cc21.CS(=O)(=O)O.O.O,NF-kB SEAP reporter activity,RAW-Dual [1]; [3],0.752
same,NF-kB SEAP reporter activity,RAW-Dual [1]; [4],0.814
CCn1cc(C(=O)O)c(=O)c2cc(F)c(N3CCN(C)CC3)cc21.CS(=O)(=O)O.O.O (library stock concentration (final ~1000-fold dilution): 10 mM),NF-kB SEAP reporter activity,RAW-Dual [2]; agonist: LPS (TLR4) 0.1 ug/mL,1.38
same,NF-kB SEAP reporter activity,RAW-Dual [2]; [5],0.867
same,NF-kB SEAP reporter activity,RAW-Dual [2]; [6],1.01
same,NF-kB SEAP reporter activity,RAW-Dual [2]; [7],1.01
Cl.Cl.OC(CN1CCN(c2cccc(Cl)c2)CC1)C(c1ccccc1)c1ccccc1 (centres undefined),NF-kB SEAP reporter activity,RAW-Dual [1]; [3],1.33
same,NF-kB SEAP reporter activity,RAW-Dual [1]; [4],1.04
Cl.Cl.OC(CN1CCN(c2cccc(Cl)c2)CC1)C(c1ccccc1)c1ccccc1 (centres undefined) (library stock concentration (final ~1000-fold dilution): 10 mM),NF-kB SEAP reporter activity,RAW-Dual [2]; agonist: LPS (TLR4) 0.1 ug/mL,0.841
same,NF-kB SEAP reporter activity,RAW-Dual [2]; [5],1.02
same,NF-kB SEAP reporter activity,RAW-Dual [2]; [6],0.761
same,NF-kB SEAP reporter activity,RAW-Dual [2]; [7],0.956
CC(=O)OC1CC2CCC3C(CCC4(C)C3CC([N+]3(C)CCCCC3)C4OC(C)=O)C2(C)CC1N1CCCCC1 (centres undefined),NF-kB SEAP reporter activity,RAW-Dual [1]; [3],0.939
same,NF-kB SEAP reporter activity,RAW-Dual [1]; [4],0.965
CC(=O)OC1CC2CCC3C(CCC4(C)C3CC([N+]3(C)CCCCC3)C4OC(C)=O)C2(C)CC1N1CCCCC1 (centres undefined) (library stock concentration (final ~1000-fold dilution): 10 mM),NF-kB SEAP reporter activity,RAW-Dual [2]; agonist: LPS (TLR4) 0.1 ug/mL,1.04
same,NF-kB SEAP reporter activity,RAW-Dual [2]; [5],1.02
same,NF-kB SEAP reporter activity,RAW-Dual [2]; [6],0.945
same,NF-kB SEAP reporter activity,RAW-Dual [2]; [7],1.01
CCOC(=O)/C=C/c1ccc(O)c(O)c1 (library stock concentration (final ~1000-fold dilution): 10 mM),NF-kB SEAP reporter activity,RAW-Dual [2]; agonist: LPS (TLR4) 0.1 ug/mL,0.633 and 0.814
same,NF-kB SEAP reporter activity,RAW-Dual [2]; [5],0.407 and 0.651
same,NF-kB SEAP reporter activity,RAW-Dual [2]; [6],0.658 and 0.524
same,NF-kB SEAP reporter activity,RAW-Dual [2]; [7],0.563 and 0.481
NS(=O)(=O)NCCNc1nonc1C(=Nc1ccc(F)c(Br)c1)NO (library stock concentration (final ~1000-fold dilution): 10 mM),NF-kB SEAP reporter activity,RAW-Dual [2]; agonist: LPS (TLR4) 0.1 ug/mL,1.01
same,NF-kB SEAP reporter activity,RAW-Dual [2]; [5],0.936
same,NF-kB SEAP reporter activity,RAW-Dual [2]; [6],0.922
same,NF-kB SEAP reporter activity,RAW-Dual [2]; [7],0.961
NS(=O)(=O)NCCNc1nonc1C(=Nc1ccc(F)c(Br)c1)NO,NF-kB SEAP reporter activity,RAW-Dual [1]; [3],0.862
same,NF-kB SEAP reporter activity,RAW-Dual [1]; [4],0.907
CCN(CC)C(=O)Nc1ccc(OCC(O)CNC(C)(C)C)c(C(C)=O)c1.Cl (centres undefined),NF-kB SEAP reporter activity,RAW-Dual [1]; [3],2.4
same,NF-kB SEAP reporter activity,RAW-Dual [1]; [4],2.24
CCCC(=O)Nc1ccc(OCC(O)CNC(C)C)c(C(C)=O)c1.Cl (centres undefined),NF-kB SEAP reporter activity,RAW-Dual [1]; [3],1
same,NF-kB SEAP reporter activity,RAW-Dual [1]; [4],1.08
CC(C)(C)NCC(O)COc1cccc2c1CCC(=O)N2.Cl (centres undefined) (library stock concentration (final ~1000-fold dilution): 10 mM),NF-kB SEAP reporter activity,RAW-Dual [2]; agonist: LPS (TLR4) 0.1 ug/mL,1.11
same,NF-kB SEAP reporter activity,RAW-Dual [2]; [5],1.05
same,NF-kB SEAP reporter activity,RAW-Dual [2]; [6],1.04
same,NF-kB SEAP reporter activity,RAW-Dual [2]; [7],1.11
CCCC(=O)Nc1ccc(OCC(O)CNC(C)C)c(C(C)=O)c1.Cl (centres undefined) (library stock concentration (final ~1000-fold dilution): 10 mM),NF-kB SEAP reporter activity,RAW-Dual [2]; agonist: LPS (TLR4) 0.1 ug/mL,1.54
same,NF-kB SEAP reporter activity,RAW-Dual [2]; [5],1.08
same,NF-kB SEAP reporter activity,RAW-Dual [2]; [6],1.11
same,NF-kB SEAP reporter activity,RAW-Dual [2]; [7],1.16
CCN(CC)C(=O)Nc1ccc(OCC(O)CNC(C)(C)C)c(C(C)=O)c1.Cl (centres undefined) (library stock concentration (final ~1000-fold dilution): 10 mM),NF-kB SEAP reporter activity,RAW-Dual [2]; agonist: LPS (TLR4) 0.1 ug/mL,3.5
same,NF-kB SEAP reporter activity,RAW-Dual [2]; [5],2.46
same,NF-kB SEAP reporter activity,RAW-Dual [2]; [6],1.6
same,NF-kB SEAP reporter activity,RAW-Dual [2]; [7],3.15
CC(C)(C)NCC(O)COc1cccc2c1CCC(=O)N2.Cl (centres undefined),NF-kB SEAP reporter activity,RAW-Dual [1]; [3],1.02
same,NF-kB SEAP reporter activity,RAW-Dual [1]; [4],1.07
